PubChem BioAssay AID1347145 (National Center for Advancing Translational Sciences (NCATS), 2019)
Records with an inconclusive call do not appear. Active and inactive are the calls of the source. The call rests on the fitted dose curve; in most records, active means well fitted inhibition curve with a large enough effect; inconclusive means small, poorly fitted or top-dose-only effect; inactive means no such curve, though single readings can be large or run the other way.

Target: N-terminal Xaa-Pro-Lys N-methyltransferase 1 (Homo sapiens) (UniProt Q9BV86)
Experiment: qHTS Assay for Inhibitors of N-terminal methyltransferase 1 (NTMT1): MTaseGlo Assay Confirmatory Screen, Round 1
Conditions: Recombinant NTMT1, MTase-Glo SAH luminescence; series mostly up to 57.1 µM
From the text: Assay Submitter (PI): Rong Huang Ph.D, Purdue University, West Lafayette, IN 47907 The N-terminal methytransferase 1 is the first methyltransferase that methylates protein alpha-N-amines and plays an important role in regulating cell mitosis, chromatin interactions and DNA repair. It is observed to be over-expressed in various cancer patient tissues like malignant melanoma and colorectal cancer tissues. Knockdown of NTMT1 in cancer cells causes cell mitotic defects and enhances sensitivity to DNA damaging chemotherapeutics. […] These critical cellular processes in which NTMT1 is implicated, coupled with emerging links to cellular dysfunction, strengthen the inference that NTMT1 is a compelling novel anticancer target. Progress have been made in understanding the molecular properties of NTMT1 and the biological consequences of protein alpha-N-terminal methylation, but there are no specific small molecule probes available for NTMT1 to fully characterize its MTase activity. To address this unmet need, a panel of assay is created and established to enable quantitative high-throughput screening (qHTS) for novel, potent, and selective small molecule NTMT1 inhibitors. Two orthogonal qHTS that use different reagents (ThioGlo vs. MTaseGlo) are developed for primary robotic screening against the NCATS chemical library of more than 400,000 small molecules. Identified inhibitors are reacquired, validated, and further characterized. MTaseGlo Assay is a luminescence screen that measure the activity of methyltransferases based on the reaction product S-adenosyl homocysteine (SAH). The substrate SAM is converted to SAH upon enzyme activation. MTase-Glo reagent and detection solution convert SAH to ATP and measure the light from the luciferase reaction. […] Early Translation Branch (ETB) National Center for Advancing Translational Sciences (NCATS) National Institute of Health (NIH)
Materials: NTMT1 enzyme, substrate SPKRIA, control peptide RCC1-6 is provided by the Huang laboratory. MTaseGlo Assay: In brief, 3 µL of enzyme mixture (final concentrations of 125 nM and 100 µM for NTMT1 and SAM, respectively) into all wells of a 1,536-well solid-bottom white plate (Greiner Bio One, Monroe, NC). 23 nL of DMSO or Ac-RCC1-10 (final concentration range 234 nM to 143 microM) was transferred via Wako Pin-tool (Wako Automation, Richmond, VA) and incubated (RT) for ~15 minutes. Next, 1 µL of substrate (final concentration 1 µM) or buffer was dispensed, and the reaction proceeded for 30 minutes (RT, protected from light) followed by a 1 microL addition of [5X] MTase-Glo Reagent(R). Samples were incubated (RT, protected from light) for 30 minutes to allow for SAH to be converted to ADP, followed by a 5 microL addition of [1X] MTase-Glo Detection Solution(R) to allow for ADP to be converted to ATP, which was then detected with a luciferase reaction. Samples were centrifuged for 15 seconds at 1,000 RPM's, followed by a RT incubation for 30 minutes. Plates were then read using Luminescence optics on a ViewLux detector. Data were normalized to no-enzyme (0% activity) and no-inhibitor (DMSO; 100%) controls, and the resulting percent inhibition data were fitted to a 4-parameter Hill equation using Graphpad Prism.

Sequence of N-terminal Xaa-Pro-Lys N-methyltransferase 1 (Homo sapiens) (Q9BV86 whole entry, looked up): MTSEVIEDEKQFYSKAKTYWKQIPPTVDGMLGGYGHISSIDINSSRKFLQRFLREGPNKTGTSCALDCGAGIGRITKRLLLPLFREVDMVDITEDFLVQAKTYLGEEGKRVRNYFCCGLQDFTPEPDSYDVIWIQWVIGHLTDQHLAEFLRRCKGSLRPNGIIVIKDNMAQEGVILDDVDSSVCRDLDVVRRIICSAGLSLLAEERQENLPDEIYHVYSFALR

Potency, inactive:
COc1cc2nc(Nc3ccccc3)nc(NC3CC3)c2cc1OC, COc1cc2nc(N3CCN(C)CC3)nc(NC3CCN(Cc4ccccc4)CC3)c2cc1OC, OCC1OC(n2cnc3c(NO)ncnc32)C(O)C1O (stereo not given), OC[C@@H]1O[C@@H](n2cnc3c(NCc4ccco4)ncnc32)[C@H](O)[C@H]1O, Nc1nc(Cl)nc2c1ncn2[C@@H]1O[C@H](COP(=O)(O)OP(=O)(O)OP(=O)(O)O)C(O)[C@H]1O (stereo not given in full), Nc1nc(Cl)nc2c1ncn2[C@@H]1O[C@H](CO)[C@@H](O)[C@@H]1F, Nc1ncnc2c1ncn2[C@H]1O[C@@H](CSCC[C@@H](N)C(=O)O)[C@H](O)[C@@H]1O, COc1cc2c(NC3CCN(CC4CCCCC4)CC3)nc(N3CCCCC3)nc2cc1OCCCN1CCCCC1, OC[C@H]1O[C@@H](n2cnc3c(Nc4ccccc4)ncnc32)[C@H](O)[C@@H]1O, C=CCNc1nc(NC2CCN(C)CC2)c2cc(OC)c(OC)cc2n1, CCN(c1cc(C#CCN2CCOCC2)cc(C(=O)NCc2c(C)cc(C)[nH]c2=O)c1C)C1CCC(N(C)CCOC)CC1 (stereo not given), COc1cc2c(NC3CCN(C(C)C)CC3)nc(N3CCCN(C(C)C)CC3)nc2cc1OCCOCCN(C)C, Nc1ncnc2c1[nH]c(=O)n2C1CC(O)C(CO)O1 (stereo not given), Nc1nc2c(ncn2[C@@H]2O[C@H](CO)[C@@H](O)[C@H]2O)c(=O)[nH]1, COc1cc2c(NC3CCN(C)CC3)nc(N3CCCN(C)CC3)nc2cc1OCC1CCNCC1, COc1cc2c(NC3CCN(C)CC3)nc(N3CCN(C)CC3)nc2cc1OCCCN(C)C, COc1cc2nc(N3CCCCC3)nc(NC3CCN(C)CC3)c2cc1OC, COCCCCOc1cc2nc(N3CCCN(C)CC3)nc(NC3CCN(C)CC3)c2cc1OC, CCNc1nc(N2CCCN(C)CC2)nc2cc(OC)c(OC)cc12, Nc1ncnc2c1[nH]c(=O)n2C1OC(CO)C(O)C1O (stereo not given), COc1cc2c(NC3CCN(C(C)C)CC3)nc(N3CCCN(C)CC3)nc2cc1OCCCN(C)C, Nc1ncnc2c1[nH]c(=S)n2C1OC(CO)C(O)C1O (stereo not given), COc1cc2nc(N3CCN(C)CC3)nc(NC(C)C)c2cc1OC, CC(C)(COP(=O)(O)OP(=O)(O)OC[C@H]1O[C@@H](n2cnc3c(N)ncnc32)[C@H](O)[C@@H]1OP(=O)(O)O)[C@H](O)C(=O)NCCC(=O)NCCS, COc1cc2c(NC3CCN(C)CC3)nc(N3CCCN(C)CC3)nc2cc1O, Nc1ncnc2c1ncn2[C@@H]1O[C@H](COP(=O)(O)OP(=O)(O)OC[C@H]2OC(O)[C@H](O)[C@@H]2O)[C@@H](O)[C@H]1O (stereo not given in full), COc1cc2c(NC3CCN(C)CC3)nc(N3CCCN(C)CC3)nc2cc1OCCCN1CCCC1, CCCCC#Cc1nc(NC)c2ncn([C@@H]3O[C@H](CO)[C@@H](O)C3O)c2n1 (stereo not given in full), COc1cc2nc(N3CCN(C(N)=O)CC3)nc(NC3CC3)c2cc1OC, COc1cc2c(NC3CCN(C)CC3)nc(N3CCCN(C)CC3)nc2cc1OCCN(C)CCN(C)C, COc1cc2nc(N3CCCN(C)CC3)nc(NC3CC3)c2cc1OC, C[C@H](Cc1ccccc1)Nc1ncnc2c1ncn2[C@@H]1O[C@H](CO)C(O)[C@H]1O (stereo not given in full), COc1cc2nc(N3CCN(C)CC3)nc(N3CCOCC3)c2cc1OC, CNc1nc2c(N)ncnc2n1[C@@H]1O[C@@H]2COP(=O)(O)O[C@H]2[C@H]1O, Nc1ncnc2c1ncn2[C@@H]1O[C@H](COP(=O)(O)OP(=O)(O)CP(=O)(O)O)[C@@H](O)[C@H]1O, COc1cc2nc(N3CCN(C(C)=O)CC3)nc(NC3CC3)c2cc1OC, COc1cc2nc(NC3CCN(C)CC3)nc(NC3CCN(C)CC3)c2cc1OC, OCC1OC(n2cnc3c(NCc4ccco4)ncnc32)C(O)C1O (stereo not given), N#Cc1ccc(COC[C@H]2O[C@@H](n3c(NCc4ccc(Cl)c(Cl)c4)nc4c(N)ncnc43)[C@@H](O)[C@@H]2O)cc1, Nc1ccc(CCNc2ncnc3c2ncn3C2OC(CO)C(O)C2O)cc1 (stereo not given)
